Experimental findings from PubChem BioAssay (NCI) are described below.

The structures appear in SMILES notation. Compounds without any hit were thinned out: in the full panel of roughly 83,000, 20% have a hit.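 Cells were grown in 96-well plates and exposed to the test compound at a single concentration for 48 hours; results are reported as percent growth, with values below 10 considered active.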 The source made the active and inactive calls.

For the assay, the system named is SF-268 CNS. Description: NCI-60 one-dose screen, 48 h (100 = growth as untreated, 0 = no growth, -100 = all killed). The conditions noted are these: 10 µM unless noted.
Regarding `O=C1/C(=C/c2ccccc2)SC(=Nc2ccccc2)N1Nc1ccccc1`, the growth was 26.9% (inactive).

`COc1cnc2c(c1)C(=O)c1c-2n(CCCNC(C)C)c(=O)c2cc(Cl)ccc12`: the growth was -64.2% (active).

As to `CCSCC1CC(O)(c2ccccc2)C(c2ccccc2)C(c2ccc(F)cc2)O1` (centres undefined), the growth is 1.85% (active).

On to `CN1C(=O)C(C2=NNC(c3ccccc3C(=O)O)C2)C(=O)N(C)C1=O` (centres undefined), for which the growth was 98.8% (inactive).

Turning to `NC(N)=NC1CCCCC1`, the growth is -15.8% (active).

Consider `COc1ccc(C(=O)OC2C(OC3C(O)COC(O[C@H]4C[C@H]5[C@@H]6CC=C7C[C@@H](O)CC[C@]7(C)[C@H]6CC[C@]5(C)[C@H]4[C@H](C)C(=O)CCC(C)C)C3OC(C)=O)OCC(O)C2O)cc1` (some centres undefined), for which the growth was -12.6% (active).

In the case of `CC(C)(C)c1ccc(OC(=O)Nc2ccccc2)cc1`, the growth is 96% (inactive).

In the case of `CN1C2CCC1/C(=C\c1ccc(F)cc1)C(=O)/C2=C/c1ccc(F)cc1`, the growth is 63% (inactive).

Regarding `CCCCOC(=O)c1cc(O)c(O)c(O)c1`, the growth is 53.5% (inactive).

For the compound `CCOC(=O)C1OC2(CCCC2)OC1C(=O)OCC` (centres undefined), the growth was 114% (inactive).

Regarding `O=C(Nc1cccc(-n2ccc3c(NC(=O)c4ccccc4)nccc32)c1)c1ccc(N2CCOCC2)c(C(F)(F)F)c1`, the growth was 24.2% (inactive).

In the case of `CCN(CC)CCCC(C)Nc1c(-c2ccccc2)cnc2cc(Cl)ccc12` (centres undefined), the growth is 77.7% (inactive).

As for `O=C1C=CN2C(=O)CC=CC2[C@@H]1O` (some centres undefined), the growth was 111% (inactive).

As for `CC(=O)O[C@@H]1CC2C(C)(C)CCCC2(C)C2=C1C(=O)C(C(C)C)=CC2=O` (some centres undefined), the growth is 27.1% (inactive).

Regarding `O=C(Nc1ccc(-n2ccc3c(NC(=O)c4ccccc4)nccc32)cc1)c1ccc(N2CCOCC2)c(C(F)(F)F)c1`, the growth was 37% (inactive).

Take `COc1cc(/C=C/c2cc(/C=C/c3ccc(O)c(OC)c3)n(C(=O)Nc3ccc(F)c(Cl)c3)n2)ccc1O`: the growth was 6.57% (active).

With `COc1cc(OC)c2sc(-c3ccc(-n4cncc4-c4ccc(OC)c(N)c4)cc3)nc2c1`, the growth was 87.3% (inactive).

As to `COc1ccc(C2=NNC(c3ccc(Oc4nc5c(c(=O)n(C)c(=O)n5C)n4C)c(OC)c3)C2)cc1` (centres undefined), the growth is 93.4% (inactive).

Regarding `NS(=O)(=O)c1ccc(CCn2c(SCC(=O)N/N=C/c3cccnc3)nc3ccccc3c2=O)cc1`, the growth is 89.7% (inactive).

As to `O=C(NNC(=O)c1cccc(Cl)c1)c1ccccc1`, the growth was 108% (inactive).

As for `N=c1nc(N2CCCCC2)cc(N)n1O`, the growth was 109% (inactive).

As for `Cc1ccc(C)c(NC(=O)c2sc3c(=O)[nH]cnc3c2C)c1`, the growth was 101% (inactive).

With `C=CCOC(=O)C1=C(C)NC2=C(C(=O)CCC2)C1c1ccc(F)cc1` (centres undefined), the growth was 106% (inactive).

As to `COc1ccc(-c2cnc(-c3ccncc3-c3cccc(OC)c3)o2)cc1`, the growth is 18.2% (inactive).

On to `O=C(Nc1ccncc1)C(=O)c1cn(S(=O)(=O)c2cccc(Cl)c2F)c2ccccc12`, for which the growth was 80.6% (inactive).

`Cc1ccccc1Nc1n[nH]c(Cc2ccccc2)n1`: the growth was 101% (inactive).

For `Oc1ccccc1-c1nnc(COc2ccc(Cl)cc2Cl)o1`, the growth was 8.59% (active).

In the case of `CS(=O)(=O)c1ccc(C(=O)N/N=C/c2ccccc2O)cc1`, the growth is 38.4% (inactive).

Turning to `CCCCCCCCCCCCCCCCCC(=O)OCCCCCCCCCCCCC`, the growth is 106% (inactive).

As for `COc1cc(C2CC(c3ccc(C)cc3)=NN2C=O)ccc1Oc1nc2c(c(=O)n(C)c(=O)n2C)n1C` (centres undefined), the growth was 58.1% (inactive).

As for `COc1cc(C2CC(c3ccccc3)=NN2C=O)ccc1Oc1ccnc2cc(Cl)ccc12` (centres undefined), the growth is 65.6% (inactive).

Consider `NC(N)=N/N=C/c1ccc(Cl)cc1`, for which the growth is 68.5% (inactive).

As to `O=c1c2cc(Cl)ccc2oc2ccc(OCCCCCN3CCCCC3)cc12`, the growth was 73.1% (inactive).

For the compound `COc1cc(Cl)cc(-c2nn(C(=O)NCCN3CCOCC3)cc2-c2ccncc2)c1`, the growth was 80.9% (inactive).

`COc1ccc2nc3ccccc3c(NCc3ccc(Cl)cc3)c2c1`: the growth was 53.5% (inactive).

As for `CN1C(=O)N(C)C2C1NN=c1s/c(=C\c3ccc(C(F)(F)F)cc3)c(=O)n12` (centres undefined), the growth was 45.1% (inactive).

In the case of `C=C1C(=O)O[C@H]2[C@H]1CC/C(COC(=O)NCc1cn(C)c3ccccc13)=C\CC[C@@]1(C)O[C@@H]21`, the growth was 24.2% (inactive).

Take `c1csc(-c2cnc3nonc3n2)c1`: the growth was 88.7% (inactive).

Turning to `Nc1nc(NC2CC2)cc(-c2cccc(Cl)c2Cl)n1`, the growth is 67.6% (inactive).
